Where a name gives a salt, the structure may show the parent alone. ± gives the uncertainty stated by the source.
Test system: Candida albicans SNY425 biofilm
Assay: biofilm OD600 with compound plus antifungal (OD600 (absorbance)); higher = more biofilm remaining
[1] = assay detail: disruption of 24-h mature biofilm (compound + antifungal for a second 24 h)
[2] = assay detail: sustained inhibition (compound + antifungal during 90-min adherence and 24-h growth)

Row | Structure (SMILES) | biofilm OD600 [1] | biofilm OD600 [2]
1 | CC(NC(=O)C(Cc1ccccc1)NC(=O)OCc1ccccc1)C(=O)CF (stereo not drawn) + OC(Cn1cncn1)(Cn1cncn1)c1ccc(F)cc1F [fluconazole] (first compound 12.5 µM) | 0.287 ± 0.011 | 0.119 ± 0.0049
2 | CO[C@@H]1[C@H](OC(=O)/C=C/C=C/C=C/C=C/C(=O)O)CC[C@]2(CO2)[C@H]1[C@@]1(C)O[C@@H]1CC=C(C)C [Fumagillin] + CC[C@H](C)C[C@H](C)CCCCCCCCC(=O)N[C@H]1C[C@@H](O)[C@@H](NCCN)NC(=O)[C@@H]2[C@@H](O)CCN2C(=O)[C@H]([C@H](O)CCN)NC(=O)[C@H]([C@H](O)[C@@H](O)c2ccc(O)cc2)NC(=O)[C@@H]2C[C@@H](O)CN2C(=O)[C@H]([C@@H](C)O)NC1=O [caspofungin] (first compound 12.5 µM) | 0.257 ± 0.0085 | 0.166 ± 0.0044
3 | CCOC(=O)c1ccc(OC(=O)CCCCCNC(=N)N)cc1 [Gabexate mesylate] + CC[C@H](C)C[C@H](C)CCCCCCCCC(=O)N[C@H]1C[C@@H](O)[C@@H](NCCN)NC(=O)[C@@H]2[C@@H](O)CCN2C(=O)[C@H]([C@H](O)CCN)NC(=O)[C@H]([C@H](O)[C@@H](O)c2ccc(O)cc2)NC(=O)[C@@H]2C[C@@H](O)CN2C(=O)[C@H]([C@@H](C)O)NC1=O [caspofungin] (first compound 12.5 µM) | 0.26 ± 0.0083 | 0.181 ± 0.006
4 | O=C(O[C@@H]1Cc2c(O)cc(O)cc2O[C@@H]1c1cc(O)c(O)c(O)c1)c1cc(O)c(O)c(O)c1 [Epigallocatechin gallate] + CC[C@H](C)C[C@H](C)CCCCCCCCC(=O)N[C@H]1C[C@@H](O)[C@@H](NCCN)NC(=O)[C@@H]2[C@@H](O)CCN2C(=O)[C@H]([C@H](O)CCN)NC(=O)[C@H]([C@H](O)[C@@H](O)c2ccc(O)cc2)NC(=O)[C@@H]2C[C@@H](O)CN2C(=O)[C@H]([C@@H](C)O)NC1=O [caspofungin] (first compound 12.5 µM) | 0.264 ± 0.016 | 0.211 ± 0.01

Source: the supplement of paper PMC7261846
